Compounds with a hit are over-represented: about 6.6% of the library has one in this group of screens.
NR3A LBD binder = NR3A (human) ligand-binding domain modulation; NR3A LBD differential scanning fluorimetry, Tm shift; 0% = protein alone, 100% = glycine-bound protein; actives 2.5% (n = 340,000); Tm shift relative to glycine control, % at 25 µM;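 active = melting temperature shift of at least 10% of the positive control shift, at one fixed dose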
Gli-Sufu antag = antagonists of Gli-Sufu signaling; actives 0.74% (n = 340,000); Sufu-KO-LIGHT fibroblasts, Gli luciferase reporter luminescence; inhibition, % at 5 µM; AID 588413;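 active = inhibition above about 55%, limit read from the data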;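 note: 0% = DMSO-treated cells and 100% = wells with medium but no cells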
CSC inhib = cancer stem cell inhibition. cancer stem cell-like cells viability, luminescence. AID 2717. inhibition, % at 7.5 µM. actives 1.1% (n = 300,000); in the data active = inhibition above about 75%; tested in HMLE shEcad cells
MPTP inh = blocks calcium-induced mitochondrial swelling; isolated mouse mitochondria, Ca2+ swelling absorbance, 30 min; inhibition, % at 10 µM; actives 1.4% (n = 360,000);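 active = inhibition of 50% or more, scaled per plate between neutral and stimulator controls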;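 note: 0% = DMSO wells given calcium and 100% = 1 mM EGTA wells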
Beta cell apopt = beta cell apoptosis inhibition | INS-1E cytokine-induced death, ATP luminescence, 48 h; percent of positive-control rescue, neutral wells zero | protection from apoptosis, % (test concentration not listed) | actives 0.8% (n = 300,000);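 active = Every replicate reaches about 75%, or at least half do and their mean reaches it too, limit read from the data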;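 note: 0% = cytokine-treated negative control wells and 100% = positive control rescue; higher means more ATP so stronger rescue from cytokine killing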
Mdm2-MdmX inh = disrupts the human Mdm2-MdmX interaction. O15151+Q00987. SaOS-2 split-luciferase Mdm2/MdmX complementation, luminescence. inhibition, % at 8 µM. actives 3% (n = 330,000);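 active = inhibition of at least 50% at 8 µM in the primary screen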
Target sequence (O15151 whole entry, looked up): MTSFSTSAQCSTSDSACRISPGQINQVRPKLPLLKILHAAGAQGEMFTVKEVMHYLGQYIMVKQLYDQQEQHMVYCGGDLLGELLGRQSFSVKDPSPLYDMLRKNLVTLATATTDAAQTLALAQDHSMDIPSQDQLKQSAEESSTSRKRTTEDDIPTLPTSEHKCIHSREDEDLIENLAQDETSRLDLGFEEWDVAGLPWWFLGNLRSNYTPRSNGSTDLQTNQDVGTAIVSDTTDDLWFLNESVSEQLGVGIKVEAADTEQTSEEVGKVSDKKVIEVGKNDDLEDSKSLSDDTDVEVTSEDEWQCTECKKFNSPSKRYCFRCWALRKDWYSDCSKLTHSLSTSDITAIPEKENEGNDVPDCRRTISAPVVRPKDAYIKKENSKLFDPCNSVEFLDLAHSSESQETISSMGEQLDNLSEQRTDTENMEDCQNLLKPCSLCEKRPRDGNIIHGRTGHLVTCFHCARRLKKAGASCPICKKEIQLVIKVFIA
Target sequence (Q00987 whole entry, looked up): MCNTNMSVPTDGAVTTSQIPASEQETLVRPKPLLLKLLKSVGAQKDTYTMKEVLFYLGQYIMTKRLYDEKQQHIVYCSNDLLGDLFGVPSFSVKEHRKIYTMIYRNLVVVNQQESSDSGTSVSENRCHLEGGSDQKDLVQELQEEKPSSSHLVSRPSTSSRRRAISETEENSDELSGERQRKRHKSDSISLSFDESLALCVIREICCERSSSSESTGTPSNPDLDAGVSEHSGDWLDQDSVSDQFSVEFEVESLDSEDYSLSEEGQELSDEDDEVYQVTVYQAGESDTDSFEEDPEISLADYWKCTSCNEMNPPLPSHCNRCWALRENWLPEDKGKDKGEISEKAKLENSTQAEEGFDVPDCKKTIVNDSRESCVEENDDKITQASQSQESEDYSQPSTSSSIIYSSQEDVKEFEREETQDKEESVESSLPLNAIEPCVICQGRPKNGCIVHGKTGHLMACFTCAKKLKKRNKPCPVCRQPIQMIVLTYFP
Mdm2-MdmX conf = confirmation of human Mdm2/MdmX interaction inhibitors; inhibition, % at 8 µM; shares compounds with Mdm2-MdmX inh; Mdm2-MdmX binding, luminescent assay; AID 489028; actives 55% (n = 10,000); in the data active = inhibition above about 40%
FLuc counter = counter-screen for Mdm2/MdmX inhibitors: full-length luciferase; inhibition, % at 8 µM; shares compounds with Mdm2-MdmX inh; AID 504607; SaOS-2 full-length luciferase counterscreen, luminescence; actives 77% (n = 6,200);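 active = mean inhibition at 8 µM reaching about 37%, which flags the compound as non-specific, limit read from the data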;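 note: p53-null SaOS-2 cells with luciferase driven by a doxycycline-inducible promoter; compound on cells about two nights before reading with doxycycline added after day one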
Rh123 counter = Rhodamine 123 counter-screen of mitochondrial pore hits. AID 624504. isolated mitochondria, membrane potential, Rhodamine 123 fluorescence. shares compounds with MPTP inh. inhibition, % at 10 µM. actives 78% (n = 5,000); in the data active = inhibition above about 22%;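 note: 0% = DMSO vehicle and 100% = positive control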
MPTP swell DR = MPTP inhibition, dose response swelling confirmation | actives 58% (n = 780) | shares compounds with MPTP inh | IC50, µM | isolated mitochondria swelling, absorbance | AID 651561; in the data active = IC50 below about 20 µM
MPTP counter DR = counter-screen for mitochondrial permeability transition pore inhibitors, dose response; shares compounds with MPTP inh; isolated mitochondria counterscreen, fluorescence read-out; IC50, µM; actives 49% (n = 780); AID 651564; in the data active = IC50 below about 80 µM
An asterisk follows results filed as active; i = inactive; x = no result given.

SMILES	NR3A LBD binder	Gli-Sufu antag	CSC inhib	MPTP inh	Beta cell apopt	Mdm2-MdmX inh	Mdm2-MdmX conf	FLuc counter	Rh123 counter	others
COc1cc(CNCCO)cc(Cl)c1OCc1ccc(Cl)cc1Cl	-1	9	7	97*	108*	51*	49*	85*	-12
CN(C)CCCNC(=O)c1ccccn1	-1	12	-17	-1	-11	-11	x	x	x
O=C(N/N=C1/C(=O)c2cccc3cccc1c23)c1ccc(Cl)cc1	0	-16	38	57*	27	59*	-2	x	16
Cc1ccc(CSc2nccc(-c3c(C)nc4ccccn34)n2)cc1	-1	x	53	61*	8	66*	46*	53*	13	MPTP swell DR=i;MPTP counter DR=>80
COc1ccc2cc1Oc1ccc(cc1)CC1c3c(cc(OC)c4c3Oc3cc5c(cc3O4)CCNC5C2)CCN1C (centres undefined)	-8	8	-3	78*	x	100*	100*	2	-17
CC(C)CN(C)Cc1c(C(=O)N2CCc3ccccc3C2)nc2ccc(Cl)cn12	-3	22	-2	5	-2	-2	x	x	x
CN(C)S(=O)(=O)c1cccc(NC(=S)N/N=C/c2cc(Br)ccc2O)c1	12*	-5	77*	100*	94*	70*	78*	37*	38*
CCCC(C(=O)Nc1cc(S(=O)(=O)N2CCOCC2)ccc1OC)c1ccccc1 (centres undefined)	-1	16	-3	0	-18	14	x	x	x
O=C(/C(=C\c1ccccc1)c1nc2ccccc2[nH]1)c1ccc(Cl)cc1	9	-36	79*	75*	3	100*	-54	x	75*
CCOC(=O)c1c(-c2ccc(OC)cc2)csc1NC(=O)CNCc1ccco1	2	-16	69	0	5	11	x	x	x
Cc1ccc(C(=O)Nc2ccccc2C(=O)N2CC(C)OC(C)C2)cc1 (centres undefined)	x	x	x	-1	x	x	x	x	x
CCC(CC)N1CCN(Cc2nc3ccc([N+](=O)[O-])cc3c(=O)n2-c2ccccc2F)CC1	0	26	-8	0	-4	2	x	x	x
CC1(C)Cc2ccccc2C(NNC(=O)c2ccncc2)=N1	-1	1	3	1	0	2	x	x	x
CCOC(=O)c1c(C)[nH]c(C)c1S(=O)(=O)N1CCN(c2cccc(C)c2)C(C)C1 (centres undefined)	0	5	26	0	-6	-14	x	x	x
CC(NC(=O)CNC(=O)c1sc2ccccc2c1Cl)c1ccc(S(N)(=O)=O)cc1 (centres undefined)	-3	-1	5	-1	-3	18	x	x	x
COc1ccccc1N(C)S(=O)(=O)c1ccc(C(=O)OCC(=O)NCc2cccs2)cc1	1	6	-1	3	-6	5	x	x	x
O=[N+]([O-])c1ccc(NC(=S)NCCc2ccc(Cl)cc2)cc1	31*	-17	196*	88*	87*	93*	81*	46*	85*
CN1CCN(CC(=O)N2CCn3c4c(c5cc(C6CCCCC6)ccc53)CCCC42)CC1 (centres undefined)	-4	7	46	98*	19	98*	73*	52*	-17
Cc1ccc(NCC(=O)Nc2ccc(Br)cc2)cc1C	1	-12	0	3	3	1	x	x	x
COc1ccc(S(=O)(=O)N(CC(C)C)C2CCS(=O)(=O)C2)cc1OC (centres undefined)	0	7	-12	0	x	8	x	x	x
O=C(/C(=C/c1ccc(Cl)cc1)c1nc2ccccc2[nH]1)c1cccs1	4	-15	93*	66*	126*	81*	100*	51*	75*
CCCc1c(NC(=O)Nc2ccc(F)cc2)cnn1-c1ccccc1	-4	-25	42	52*	-5	89*	61*	29	67*
C/C(=N\Nc1ccc(S(=O)(=O)Nc2ccccc2)cc1[N+](=O)[O-])c1ccncc1	x	x	50	x	8	8	x	x	x
COc1cc(OC)cc(-c2c(C#Cc3ccsc3)c3cc(-c4cccc5[nH]ccc45)ccc3n2C)c1	7	2	13	0	1	44	x	x	x
Cc1ccc(Nc2nc3c(c(=O)[nH]2)CCCC3)cc1	2	-38	3	0	6	-36	x	x	x
SMILES	NR3A LBD binder	Gli-Sufu antag	CSC inhib	MPTP inh	Beta cell apopt	Mdm2-MdmX inh	Mdm2-MdmX conf	FLuc counter	Rh123 counter	others
O=C(CC1Sc2ncnn2C1=O)Nc1ccc(Br)cc1 (centres undefined)	0	-1	18	0	-7	1	x	x	x
O=C(N[C@H]1C/C=C\C[C@H](CC(=O)N(CCO)Cc2ccccc2)C(=O)N[C@H](Cc2c[nH]c3ccccc23)COC1=O)OCC1c2ccccc2-c2ccccc21	0	45	x	1	11	15	x	x	x
C=CCSc1nsc(NC(=O)Nc2ccc(F)cc2)n1	28*	39	101*	98*	111*	91*	89*	28	78*
CCc1cc2c(=O)c(-c3cnn(-c4ccccc4)c3)c(C)oc2cc1OCC(=O)Nc1ccc(F)c(F)c1	4	-11	28	80*	-3	62*	74*	87*	-3	MPTP swell DR=>100;MPTP counter DR=>80
Cc1cc(C)c(NC(=O)CSc2nnnn2-c2cccnc2)c(C)c1	-2	-9	-6	2	-6	-3	x	x	x
Cc1ccccc1NCC(=O)N/N=C/c1ccc([N+](=O)[O-])cc1	-3	-4	-12	0	2	-4	x	x	x
O=C(Nc1cccc(Cl)c1)Nc1nnc(CC2=CCCCC2)s1	29*	-6	30	89*	35	80*	43*	88*	44*
CCOC(=O)c1c(NC(=O)c2cccs2)sc2c1CCCC2	3	2	8	3	0	-3	x	x	x
O=C1c2ccccc2C2=Nc3ccccc3SC(c3ccc(Cl)cc3)C12 (centres undefined)	1	9	127*	89*	95*	87*	47*	78*	56*
N#C/C(N=Nc1ccccc1O)=N\Nc1ccccc1O	4	17	9	126*	115*	82*	94*	18	44*
COc1ccc(NC(=S)NC(NC(=O)c2cccc(Cl)c2)C(Cl)(Cl)Cl)c([N+](=O)[O-])c1 (centres undefined)	13*	13	x	92*	x	87*	72*	57*	51*
Cc1cc(Cl)ccc1Oc1nccc(N(C)C)c1C#N	0	-3	-5	2	1	24	x	x	x
